Experimental data reported in PubChem BioAssay AID1159580 (chemical genetic matrix, 2015).
The campaign covered roughly 5,500 compounds. About 2,000 (36%) were called active. Not shown: some 18% with an inconclusive outcome. No stated cut-off is given here; in the data, active means normalized growth mostly below about 0.91 (no sharp cut-off); inconclusive means no clear call, values can overlap the other calls; inactive means mostly above about 0.92. Some of the results follow.

Assay: chemical genetic growth profiling, strain panel (AID 1159580);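 further: tested at 20 µM; growth read once vehicle control cultures reached saturation at 30 °C; 1 = growth at the plate median or of vehicle wells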
Settings: S. cerevisiae deletion strains, growth OD

Measured: normalized growth

C1CNCCN1
inactive: locus YAL013W, strain DEP1, stronger effect = lower value 1.01 | locus YAL021C, strain ccr4, stronger effect = lower value 0.999 | locus YAL026C, strain drs2, stronger effect = lower value 1.02 | locus YAL030W, strain snc1, stronger effect = lower value 1.01 | locus YBL061C, strain skt5, stronger effect = lower value 1.02 | locus YBR009C, strain hhf1, stronger effect = lower value 1.01 | locus YBR021W, strain FUR4, stronger effect = lower value 0.979 | locus YBR023C, strain chs3, stronger effect = lower value 1.02 | locus YBR171W, strain sec66, stronger effect = lower value 1.02 | locus YBR229C, strain ROT2, stronger effect = lower value 0.997 | locus YBR231C, strain swc5, stronger effect = lower value 0.997 | locus YBR279W, strain paf1, stronger effect = lower value 1.01 | locus YCL011C, strain gbp2, stronger effect = lower value 1.01 | locus YCL016C, strain dcc1, stronger effect = lower value 1.01 | locus YCL029C, strain bik1, stronger effect = lower value 0.997 | locus YCL061C, strain MRC1, stronger effect = lower value 1 | locus YCL069W, strain vba3, stronger effect = lower value 1.01 | locus YCR088W, strain abp1, stronger effect = lower value 1.01 | locus YDL005C, strain med2, stronger effect = lower value 1.02 | locus YDL035C, strain GPR1, stronger effect = lower value 1.01 | locus YDL040C, strain nat1, stronger effect = lower value 1.01 | locus YDL074C, strain BRE1, stronger effect = lower value 1.03 | locus YDL101C, strain DUN1, stronger effect = lower value 1.02 | locus YDL134C, strain PPH21, stronger effect = lower value 1.01 | locus YDL185W, strain tfp1, stronger effect = lower value 1.02 | locus YDL192W, strain arf1, stronger effect = lower value 0.999 | locus YDR001C, strain nth1, stronger effect = lower value 1.01 | locus YDR069C, strain doa4, stronger effect = lower value 1.01 | locus YDR101C, strain arx1, stronger effect = lower value 0.987 | locus YDR137W, strain rgp1, stronger effect = lower value 1.03 | locus YDR150W, strain NUM1, stronger effect = lower value 1 | locus YDR159W, strain sac3, stronger effect = lower value 1.04 | locus YDR162C, strain NBP2, stronger effect = lower value 1.02 | locus YDR195W, strain ref2 1 | locus YDR297W, strain sur2, stronger effect = lower value 1.01 | locus YDR318W, strain mcm21, stronger effect = lower value 0.998 | locus YDR334W, strain swr1, stronger effect = lower value 1.01 | locus YDR335W, strain msn5, stronger effect = lower value 1.01 | locus YDR388W, stronger effect = lower value 0.996 | locus YDR392W, strain spt3, stronger effect = lower value 0.962 | locus YDR502C, strain sam2, stronger effect = lower value 0.999 | locus YEL003W, strain gim4, stronger effect = lower value 1.01 | locus YEL037C, strain rad23, stronger effect = lower value 1.01 | locus YEL061C, strain CIN8 (second series), stronger effect = lower value 1.01 | locus YEL061C, strain CIN8, stronger effect = lower value 1 | locus YER015W, strain faa2, stronger effect = lower value 0.999 | locus YER016W, strain bim1, stronger effect = lower value 0.999 | locus YER110C, stronger effect = lower value 0.988 | locus YER111C, strain swi4, stronger effect = lower value 1.02 | locus YER155C, strain BEM2 (second series), stronger effect = lower value 1 | locus YER155C, strain BEM2, stronger effect = lower value 1.01 | locus YER167W, strain BCK2, stronger effect = lower value 1.01 | locus YFR010W, strain ubp6, stronger effect = lower value 1.01 | locus YGL078C, strain dbp3, stronger effect = lower value 0.99 | locus YGL086W, strain mad1, stronger effect = lower value 0.996 | locus YGL167C, strain pmr1, stronger effect = lower value 1.02 | locus YGL173C, strain kem1, stronger effect = lower value 1.02 | locus YGL227W, strain vid30, stronger effect = lower value 1.01 | locus YGL240W, strain doc1, stronger effect = lower value 1.01 | locus YGL248W, strain PDE1, stronger effect = lower value 1 | locus YGL253W, strain hxk2, stronger effect = lower value 0.992 | locus YGR078C, strain PAC10, stronger effect = lower value 1 | locus YGR135W, strain pre9, stronger effect = lower value 1.01 | locus YGR229C, strain SMI1, stronger effect = lower value 1.02 | locus YGR252W, strain gcn5, stronger effect = lower value 0.948 | locus YHR013C, strain ard1, stronger effect = lower value 1.03 | locus YHR027C, strain rpn1, stronger effect = lower value 1.02 | locus YHR030C, strain SLT2, stronger effect = lower value 1.02 | locus YHR079C, strain IRE1 (second series), stronger effect = lower value 0.988 | locus YHR079C, strain IRE1, stronger effect = lower value 1.03 | locus YHR094C, strain hxt1, stronger effect = lower value 1 | locus YHR129C, strain ARP1, stronger effect = lower value 1.01 | locus YHR142W, strain chs7, stronger effect = lower value 1.02 | locus YHR200W, strain rpn10, stronger effect = lower value 1.01 | locus YIL066C, strain RNR3, stronger effect = lower value 1.01 | locus YIL073C, strain SPO22, stronger effect = lower value 0.983 | locus YIL125W, strain kgd1, stronger effect = lower value 1 | locus YIR030C, strain dcg1, stronger effect = lower value 1 | locus YJL092W, strain hpr5, stronger effect = lower value 1.01 | locus YJL095W, strain BCK1 (second series), stronger effect = lower value 1.02 | locus YJL095W, strain BCK1, stronger effect = lower value 1.01 | locus YJL115W, strain asf1, stronger effect = lower value 1.01 | locus YJL129C, strain trk1, stronger effect = lower value 1.01 | locus YJL134W, strain LCB3, stronger effect = lower value 1.01 | locus YJL154C, strain vps35, stronger effect = lower value 1.02 | locus YJL164C, strain tpk1, stronger effect = lower value 1.01 | locus YJL166W, strain qcr8, stronger effect = lower value 1.02 | locus YJL168C, strain set2, stronger effect = lower value 0.994 | locus YJL187C, strain SWE1 (second series), stronger effect = lower value 1.02 | locus YJL187C, strain SWE1, stronger effect = lower value 1.01 | locus YJR043C, strain POL32, stronger effect = lower value 1.01
